Measurements reported in PubChem BioAssay AID1159580 (chemical genetic matrix, 2015).
Among all 5,500 compounds or so, about 2,000 (36%) were called active. Another 18% or so got no clear call; they are omitted. No stated cut-off is given here; in the data, active means normalized growth mostly below about 0.91 (no sharp cut-off); inconclusive means no clear call, values can overlap the other calls; inactive means mostly above about 0.92. This is one part of the list.

Test: chemical genetic growth profiling, strain panel (AID 1159580);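 further: tested at 20 µM; growth read once vehicle control cultures reached saturation at 30 °C; 1 = growth at the plate median or of vehicle wells; lower values mean less growth of the strain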
Conditions: growth OD
[1] = S. cerevisiae deletion strains, locus YDL101C, strain DUN1, active compounds read low
[2] = S. cerevisiae deletion strains, locus YHR030C, strain SLT2, active compounds read low

Measured: normalized growth

O=C(Nc1ccccc1)N1CCN(C(c2ccccc2)c2ccccc2)CC1
inactive: S. cerevisiae deletion strains, locus YAL013W, strain DEP1, active compounds read low 0.988 | S. cerevisiae deletion strains, locus YBR229C, strain ROT2, active compounds read low 0.992 | [1] 0.994 | S. cerevisiae deletion strains, locus YDL134C, strain PPH21, active compounds read low 1.01 | S. cerevisiae deletion strains, locus YDR150W, strain NUM1, active compounds read low 1 | S. cerevisiae deletion strains, locus YEL061C, strain CIN8, active compounds read low 0.997 | S. cerevisiae deletion strains, locus YGR078C, strain PAC10, active compounds read low 1 | S. cerevisiae deletion strains, locus YGR229C, strain SMI1, active compounds read low 1 | [2] 0.963 | S. cerevisiae deletion strains, locus YHR087W, strain rtc3, active compounds read low 0.993 | S. cerevisiae deletion strains, locus YJL187C, strain SWE1, active compounds read low 1.01 | S. cerevisiae deletion strains, locus YJR043C, strain POL32, active compounds read low 0.978 | S. cerevisiae deletion strains, locus YJR075W, strain HOC1, active compounds read low 1.02 | S. cerevisiae deletion strains, locus YKL190W, strain CNB1, active compounds read low 0.989 | S. cerevisiae deletion strains, locus YLR039C, strain RIC1, active compounds read low 0.992 | S. cerevisiae deletion strains, locus YLR058C, strain SHM2 (second series), active compounds read low 0.991 | S. cerevisiae deletion strains, locus YLR085C, strain ARP6, active compounds read low 1.06 | S. cerevisiae deletion strains, locus YLR262C, strain YPT6, active compounds read low 0.985 | S. cerevisiae deletion strains, locus YML094W, strain GIM5, active compounds read low 1.04 | S. cerevisiae deletion strains, locus YMR219W, strain ESC1, active compounds read low 1.01 | S. cerevisiae deletion strains, locus YMR263W, strain SAP30, active compounds read low 0.989 | S. cerevisiae deletion strains, locus YNL153C, strain GIM3, active compounds read low 0.994 | S. cerevisiae deletion strains, locus YNL298W, strain CLA4 (second series), active compounds read low 0.966 | S. cerevisiae deletion strains, locus YNL322C, strain KRE1, active compounds read low 1 | S. cerevisiae deletion strains, locus YNR030W, strain Alg12, active compounds read low 0.986 | S. cerevisiae deletion strains, locus YPL055C, strain LGE1, active compounds read low 1.08 | S. cerevisiae deletion strains, locus YPL241C, strain CIN2, active compounds read low 1.03 | S. cerevisiae deletion strains, locus YPR135W, strain CTF4, active compounds read low 0.902 | S. cerevisiae strains, strain wild type, active compounds read low 0.973

O=C(Nc1cc2ccccc2s1)N1CCN(Cc2c(F)cccc2Cl)CC1
inactive: S. cerevisiae deletion strains, locus YAR019C, strain CDC15, active compounds read low 0.994 | S. cerevisiae deletion strains, locus YBL105C, strain PKC1, active compounds read low 0.974 | S. cerevisiae deletion strains, locus YBR135W, strain CKS1, active compounds read low 0.986 | S. cerevisiae deletion strains, locus YBR136W, strain MEC1, active compounds read low 0.973 | S. cerevisiae deletion strains, locus YBR160W, strain CDC28, active compounds read low 0.972 | S. cerevisiae deletion strains, locus YDL017W, strain CDC7, active compounds read low 0.983 | S. cerevisiae deletion strains, locus YDL028C, strain MPS1, active compounds read low 0.988 | [1] 0.982 | S. cerevisiae deletion strains, locus YDL108W, strain KIN28, active compounds read low 0.989 | S. cerevisiae deletion strains, locus YDL132W, strain cdc53, active compounds read low 0.983 | S. cerevisiae deletion strains, locus YDL214C, strain PRR2, active compounds read low 0.938 | S. cerevisiae deletion strains, locus YDR052C, strain DBF4, active compounds read low 0.986 | S. cerevisiae deletion strains, locus YDR054C, strain cdc34, active compounds read low 0.968 | S. cerevisiae deletion strains, locus YDR226W, strain ADK1, active compounds read low 0.979 | S. cerevisiae deletion strains, locus YDR477W, strain SNF1, active compounds read low 0.943 | S. cerevisiae deletion strains, locus YER123W, strain YCK3, active compounds read low 0.946 | S. cerevisiae deletion strains, locus YER133W, strain GLC7, active compounds read low 0.95 | S. cerevisiae deletion strains, locus YFL009W, strain cdc4, active compounds read low 0.981 | S. cerevisiae deletion strains, locus YFL029C, strain CAK1, active compounds read low 0.984 | S. cerevisiae deletion strains, locus YFR003C, strain YPI1, active compounds read low 0.983 | S. cerevisiae deletion strains, locus YFR019W, strain FAB1, active compounds read low 0.958 | S. cerevisiae deletion strains, locus YFR028C, strain CDC14, active compounds read low 0.988 | S. cerevisiae deletion strains, locus YGR040W, strain KSS1, active compounds read low 0.925 | S. cerevisiae deletion strains, locus YGR052W, strain FMP48, active compounds read low 0.986 | S. cerevisiae deletion strains, locus YGR092W, strain DBF2, active compounds read low 0.972 | [2] 0.938 | S. cerevisiae deletion strains, locus YHR079C, strain IRE1, active compounds read low 0.934 | S. cerevisiae deletion strains, locus YHR082C, strain KSP1, active compounds read low 0.982 | S. cerevisiae deletion strains, locus YHR205W, strain SCH9, active compounds read low 0.972 | S. cerevisiae deletion strains, locus YIL147C, strain SLN1, active compounds read low 0.982 | S. cerevisiae deletion strains, locus YJL095W, strain BCK1, active compounds read low 0.927 | S. cerevisiae deletion strains, locus YJL128C, strain PBS2, active compounds read low 0.965 | S. cerevisiae deletion strains, locus YJL157C, strain FAR1, active compounds read low 0.913 | S. cerevisiae deletion strains, locus YJR016C, strain ILV3, active compounds read low 0.997 | S. cerevisiae deletion strains, locus YJR066W, strain TOR1 (second series), active compounds read low 0.904 | S. cerevisiae deletion strains, locus YJR066W, strain TOR1, active compounds read low 0.979 | S. cerevisiae deletion strains, locus YKL048C, strain ELM1, active compounds read low 0.983 | S. cerevisiae deletion strains, locus YKL067W, strain YNK1, active compounds read low 0.946 | S. cerevisiae deletion strains, locus YKL101W, strain HSL1, active compounds read low 0.918 | S. cerevisiae deletion strains, locus YKL193C, strain SDS22, active compounds read low 0.986 | S. cerevisiae deletion strains, locus YKL203C, strain TOR2, active compounds read low 0.975 | S. cerevisiae deletion strains, locus YLR133W, strain CKI1, active compounds read low 0.928 | S. cerevisiae deletion strains, locus YLR403W, strain SFP1, active compounds read low 0.906 | S. cerevisiae deletion strains, locus YML070W, strain DAK1, active compounds read low 0.915 | S. cerevisiae deletion strains, locus YMR001C, strain CDC5, active compounds read low 0.984 | S. cerevisiae deletion strains, locus YMR205C, strain PFK2 (second series), active compounds read low 0.95 | S. cerevisiae deletion strains, locus YMR277W, strain FCP1, active compounds read low 0.983 | S. cerevisiae deletion strains, locus YNL006W, strain LST8, active compounds read low 0.989 | S. cerevisiae deletion strains, locus YNL020C, strain ARK1, active compounds read low 0.928 | S. cerevisiae deletion strains, locus YNL161W, strain CBK1, active compounds read low 0.988 | S. cerevisiae deletion strains, locus YNL183C, strain NPR1, active compounds read low 0.944 | S. cerevisiae deletion strains, locus YNL207W, strain RIO2, active compounds read low 0.976 | S. cerevisiae deletion strains, locus YNL222W, strain SSU72, active compounds read low 0.988 | S. cerevisiae deletion strains, locus YNL307C, strain MCK1 (second series), active compounds read low 0.961 | S. cerevisiae deletion strains, locus YOL078W, strain AVO1, active compounds read low 0.982 | S. cerevisiae deletion strains, locus YOL136C, strain PFK27, active compounds read low 0.911 | S. cerevisiae deletion strains, locus YOR061W, strain CKA2, active compounds read low 0.952 | S. cerevisiae deletion strains, locus YOR119C, strain RIO1, active compounds read low 0.993 | S. cerevisiae deletion strains, locus YOR231W, strain MKK1, active compounds read low 0.877 | S. cerevisiae deletion strains, locus YOR329C, strain SCD5, active compounds read low 0.972 | S. cerevisiae deletion strains, locus YPL031C, strain PHO85, active compounds read low 0.942 | S. cerevisiae deletion strains, locus YPL153C, strain RAD53, active compounds read low 0.917 | S. cerevisiae deletion strains, locus YPL204W, strain HRR25, active compounds read low 0.915 | S. cerevisiae deletion strains, locus YPL209C, strain IPL1, active compounds read low 0.976 | S. cerevisiae deletion strains, locus YPL256C, strain CLN2, active compounds read low 0.888 | S. cerevisiae deletion strains, locus YPR025C, strain CCL1, active compounds read low 0.986 | S. cerevisiae deletion strains, locus YPR106W, strain ISR1, active compounds read low 0.962 | S. cerevisiae deletion strains, locus YPR111W, strain DBF20, active compounds read low 0.962 | S. cerevisiae deletion strains, strain NNK1, active compounds read low 0.972 | S. cerevisiae deletion strains, strain TSCII, active compounds read low 0.986
active: S. cerevisiae deletion strains, locus YLR113W, strain HOG1, active compounds read low 0.853
